# Experimental data as given in ChEMBL document CHEMBL1157539, “Thousands of chemical starting points for antimalarial lead identification” (Nature, 2010).
# Tested on: Plasmodium falciparum
# Assay: GSK_TCMDC: Inhibition of Plasmodium falciparum 3D7 in whole red blood cells, using parasite LDH activity as an index of growth. Test compounds present at 2uM
# Assay type: functional
row,SMILES,Inhibition [%]
1,CCNc1cc(C(=O)N[C@@H](Cc2ccccc2)[C@H](O)CNC2CCC(F)(F)CC2)c(F)c(N2CCCCS2(=O)=O)c1.O=CO,100
2,CCCCN(Cc1cccc(C(F)(F)F)c1Cl)c1ccc(C(O)(C(F)(F)F)C(F)(F)F)cc1.O=C(O)C(F)(F)F,91
3,N#Cc1cc(C(=O)c2cc(Br)ccc2O)cn(-c2cc(Cl)cc(Cl)c2)c1=O,98
4,O=C(Nc1ccccc1Oc1ccccc1)NC1CCN(c2ccnc3cc(Cl)ccc23)C1.O=C(O)C(F)(F)F (centres undefined),99
5,Cc1ccc(NC(=O)c2ccc(CN3CCCN(CCC(C)C)CC3)cc2)cc1F.O=C(O)C(F)(F)F,91
6,Nc1ncc(-c2cn[nH]c2)cc1-c1nc2ccc(F)cc2[nH]1,100
7,CCc1sc(-c2cc(Cl)ccc2OC)nc1C(=O)NCCN1CCCCC1.O=C(O)C(F)(F)F,100
8,CCCN/C=N/c1cc(-c2csc(NC(=N)N)n2)cc([N+](=O)[O-])c1,91
9,Nc1ncc(-c2ccc(F)cc2)cc1-c1nc2ccc(Cl)cc2[nH]1,99
10,NCCCNc1ccnc2cc(Cl)ccc12,100
11,Cc1cc(-c2ccc(CN3Cc4ccccc4C3)cc2)ccc1S(=O)(=O)NCCN1CCCC1.O=C(O)C(F)(F)F,94
12,O=C(Nc1ccccc1-c1nc2ccccc2s1)C(Cl)(Cl)Cl,97
13,CCn1c(-c2nonc2N)nc2c(Cl)ncc(O[C@H](CCN)c3ccccc3F)c21.Cl,96
14,COc1cc(Nc2ccnc3cc(-c4ccncc4)ccc23)cc(OC)c1OC.Cl,89
